A selection: hits, their analogues and other compounds. The true share with any hit is near 21%.
Pf growth 48h: P. falciparum growth inhibition at 48 hours (one generation) | Potency, µM (highest dose often 28.7 µM), inactives show at the top dose activity change, negative = inhibition, usual class: inhibitors | AID 504832 | P. falciparum luciferase growth in erythrocytes, 48 h | 5.9% of 310,000 active; note: potency is the fitted concentration of half-maximal effect; % is set by controls: 0 for no effect and ±100 for the full control effect
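Cell-based growth assay: transgenic P. falciparum expressing firefly luciferase, cultured in red cells within RPMI 1640 containing 0.5% w/v Albumax, 24 mM bicarbonate and gentamycin. A drop in luciferase activity indicates inhibition.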
Giardia FBPA inh: blocks Giardia fructose-bisphosphate aldolase activity; A8B2U2; purified Giardia FBPA; Potency, µM (series often up to 59.6 µM), for inactives: at the top dose activity, negative = inhibition, hits mostly inhibitors; 0.71% of 290,000 active; AID 2451; note: potency is the fitted concentration of half-maximal effect; % is set by controls: 0 for no effect and ±100 for the full control effect; nearly all actives have a fitted effect of over 55% in size
Target sequence (A8B2U2 whole entry, looked up): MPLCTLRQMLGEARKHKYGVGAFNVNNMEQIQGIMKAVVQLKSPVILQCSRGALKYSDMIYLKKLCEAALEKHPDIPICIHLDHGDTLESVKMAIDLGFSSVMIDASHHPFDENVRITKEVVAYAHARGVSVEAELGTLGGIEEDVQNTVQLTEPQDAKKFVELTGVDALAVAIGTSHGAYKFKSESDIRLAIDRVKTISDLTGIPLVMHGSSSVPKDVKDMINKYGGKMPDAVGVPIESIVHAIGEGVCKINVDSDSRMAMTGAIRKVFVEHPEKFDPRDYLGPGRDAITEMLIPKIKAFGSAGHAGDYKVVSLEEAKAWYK
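40 nM FBPA preincubated 10 min at RT with compound (up to 57.5 uM final), then substrate plus GAPDH/TPI/NAD/arsenate coupling and diaphorase/resazurin added. Fluorescence read after 20 min at RT, 525/598 nm.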
Pf growth 96h: P. falciparum growth inhibition at 96 hours; 6.9% of 320,000 active; Potency, µM (top dose mostly 28.7 µM), without a hit: at the top dose activity change, negative = inhibition, actives largely listed as inhibitors; AID 504834; P. falciparum luciferase reporter growth, 96 h; note: potency is the fitted concentration of half-maximal effect; % is set by controls: 0 for no effect and ±100 for the full control effect
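Luminescence readout: decreased luciferase signal marks inhibited growth of reporter-expressing P. falciparum in infected red cells (2% hematocrit, 0.05% parasitemia final), exposed to compound two generations (96 h, 37 C, 5% CO2).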
NS1 function inh: inhibitors of influenza NS1 protein function; Potency, µM (highest dose often 46.1 µM), for inactives: at the highest dose activity, positive = more growth; 0.4% of 270,000 active; AID 2326; calls by dose curve; note: potency is the fitted concentration of half-maximal effect; actives are rising curves; nearly all actives have a fitted effect of over 50% in size
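A cell-based growth assay was used: compounds that relieve NS1-induced slow growth of budding yeast raise OD600. Assay medium was yeast nitrogen base with ammonium sulphate and -URA supplement, pH 6.0, with 2% galactose.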
CHX counter: affects cycloheximide protein synthesis inhibition readout, counter-screen; cell reporter, cycloheximide protein synthesis inhibition counterscreen; max response, %; 12% of 300,000 active; in the data active = max response mostly above about 13%, no sharp cut-off; inactive = mostly below about 14%; note: read at 38.3 µM for the half of the compounds with a filed dose; 0% is about no effect
Shiga inhibitor: Shiga toxin inhibition; Vero cells, Shiga toxin protein synthesis inhibition reporter; inhibition, % at 38.7 µM; 9.2% of 290,000 active; in the data active = inhibition mostly above about 28%, no sharp cut-off; inactive = mostly below about 43%; note: 0% is about no effect
* = called active by the depositor; ? = inconclusive; · = no result given; + = active, no number; ! = a repeat was not active; [ ] = remark or other dose. Unless noted, calls come from the whole dose curve; as a rule, active = well fitted curve in the direction sought with a large enough effect; inconclusive = small, poorly fitted or top-dose-only effect, or another doubt; inactive = no such curve, though single readings can be large; an effect the other way counts as inactive or inconclusive.

SMILES | Pf growth 48h | Giardia FBPA inh | Pf growth 96h | NS1 function inh | CHX counter | Shiga inhibitor
COc1ccccc1N1CCN(C(=O)CCC(=O)N2CCN(c3ccccc3OC)CC2)CC1 | -8% | -2% | ? | 1% | -3 | -16
Cc1cc(CSc2ccccc2)ccc1NC(=O)c1ccc(C)c([N+](=O)[O-])c1 | 6% | 2% | 12% | 16% | -1 | -1
O=c1[nH]c(SCc2cccc([N+](=O)[O-])c2)nc2[nH]ncc12 | -20% | -12% | ? | 6% | -4 | 28
COc1ccc2nc(NC(=O)/C=C/c3ccc4c(c3)OCO4)sc2c1 | -1% | 7% | 1.9µM* | 4% | 4 | 18
Cc1ccc(C(=O)Nc2ccc(C(=O)N/N=C/c3ccc(C)o3)cc2)cc1 | ? | 4% | -7% | 0% | 9 | 32
CCCCC1=CC2=C(c3ccco3)C(=O)C(C)(OC(=O)c3ccc(OC)cc3)C(=O)C2=CN1CCc1c[nH]c2ccccc12 (stereo not given) | · | -11%[12.9 µM] | · | · | · | ·
CCNc1nc(NCC)n2c(SCC(=O)Nc3ccc(F)cc3)nnc2n1 | 0% | · | ? | · | · | ·
COc1cc2c(cc1OC)C1(CCCC1)CNC2c1cccc([N+](=O)[O-])c1 (stereo not given) | ? | 3% | 3.3µM* | -1% | -13 | -26
COC(=O)[C@H](COC(C)(C)C)NC(=O)O[C@@H]1Cc2cc(OC)ccc2O[C@H]1c1cccc(OC)c1 | · | -6% | · | · | · | ·
O=C1c2oc3ccc(F)cc3c(=O)c2C(c2cccc(O)c2)N1CCCN1CCOCC1 (stereo not given) | 25% | 1% | 10µM* | -5% | -2 | -12
COc1ccc(C(=O)NNc2ccccc2)cc1 | -3% | 2% | ? | -3% | 15 | 13
CC1(C)CC(NC(=O)C2CCC(=O)N(C3CC3)C2)CC(C)(C)C1 (stereo not given) | 8% | 7% | 8.3µM* | 16% | -1 | -2
COc1cccc(C(=O)N/N=C(/CCC(=O)O)c2ccccc2)c1 | 0% | -1% | 5% | 13% | 52* | +
C/C=C1/NN(CCCN2CCN(c3cccc(Cl)c3)CC2)C(=O)N1CCOc1ccccc1 | -18% | -9% | -16% | · | 13 | -10
COc1ccc(C)cc1Nc1n[n+](C)c(-c2ccc(C(=O)O)cc2)s1 | -3% | 6% | 8% | 5% | -3 | -6
CCn1nccc1C(=O)Nc1ccc(C(=O)OC(C)C)cc1 | 26% | 9% | 7% | -21% | 24* | ·
COc1cc2c(cc1OC)CN(C(=O)c1ccc([N+](=O)[O-])o1)CC2 | ? | -23% | 4.1µM* | -88% | -3 | 7
COC(=O)c1ccccc1-c1cn(C)c2ccccc2c1=O | · | 9% | -27% | -1% | -2 | -2
CC(=O)NS(=O)(=O)c1ccc(NC(=O)c2cccc(S(=O)(=O)N3CCc4ccccc43)c2)cc1 | 0% | 0% | -7% | 3% | -3 | -7
C=CCNc1oc(-c2cccs2)nc1C#N | 42% | -7% | · | 2% | 19* | 51*
O=C(O)c1cc(N/N=C2/CC(c3ccccc3)Oc3ccccc32)ccc1Cl (stereo not given) | 2% | 0% | 7% | 2% | 40* | 54*
Cc1cc(C)c(S(=O)(=O)NCc2cccnc2)cc1C | ? | 3% | 12µM* | 6% | -2 | -15
COCCn1c(=O)c(-c2ccc(Cl)cc2)nc2cnc(N(C)C)nc21 | · | 7% | · | · | · | ·
O=C(NN=C1CCCC1)c1ccc(O)cc1 | -6% | -10% | ? | 6% | 30* | 42*
O=C(CCN1CCN(C(c2ccccc2)c2ccccc2)CC1)N/N=C/c1ccc(O)cc1 | ? | 3% | ? | -1% | -4 | -4
SMILES | Pf growth 48h | Giardia FBPA inh | Pf growth 96h | NS1 function inh | CHX counter | Shiga inhibitor
NS(=O)(=O)c1ccc(NC(=O)CSC2CCCCC2)cc1 | 3% | -6% | -1%[5.75 µM] | -1% | 15 | 40
Cc1[nH]c2ccccc2c1/C=C/c1nc2ccccc2c(=O)n1-c1cccc([N+](=O)[O-])c1 | 2.1µM* | -4% | 3.7µM* | 15% | -1 | -13
COc1ccccc1CSc1nc2c(c(=O)n(C)c(=O)n2C)n1C | 12% | -1% | -14% | -2% | -1 | -8
CCC(C(=O)NCCN1CCOCC1)n1nc(C)n2c(cc3sccc32)c1=O (stereo not given) | 14% | · | ? | -2% | -11 | 11
CN=c1c([N+](=O)[O-])nn(-c2ccc3c(c2)OCCO3)n1O | 42% | -14% | 13% | 17% | 32* | 61*
Cc1ccc(-n2ncc3c2CC(C)(C)CC3NC(=O)CCc2c(C)noc2C)cc1 (stereo not given) | -20% | · | ? | -17% | 3 | -6
Cc1c(Cl)ccc2sc(N3CCN(C(=O)C4=COCCO4)CC3)nc12 | ? | · | -2% | · | · | ·
CC1CCCN(C(=O)C23CCC(C)(C(=O)C2)C3(C)C)C1 (stereo not given) | 8% | -1% | 9.3µM* | 4% | -1 | 11
CCCS(=O)(=O)N1CCN(Cc2c[nH]c3ccccc23)CC1 | 13% | ? | 5% | 5% | -3 | -3
CCc1ccc(OCCNC(=O)c2cccs2)cc1 | 0% | -5% | · | -56% | 41* | 53*
CC1=NN(/C(=N\c2nnc(C)s2)Nc2ccc(C(C)(C)C)cc2)[C@H](c2ccc(C)cc2)S1 | 4.1µM* | -6% | 6.6µM* | -11% | 10 | 27*
CN(C)c1ncnc2c1ncn2C1OC(CO)C(O)C1O (stereo not given) | -18% | 7% | · | 11% | -3 | -8
COc1ccc(-c2nncnn2)cc1 | ? | 0% | 6.6µM* | -33% | 16 | 22
Cc1ccc(NC(=O)CSc2nnnn2C)cc1S(=O)(=O)N(C)C | -20% | 1% | 9% | 3% | 17* | 31
COc1ccc(C2c3c(ncn(CCCO)c3=N)Oc3ccc4ccccc4c32)cc1 (stereo not given) | 12µM* | 17% | ? | -11% | -3 | 2
O=C(NCc1ccccc1)NC1(C(=O)Nc2ccc3c(c2)OCCO3)CCCCC1 | 7% | -2% | ? | -3% | 30* | 71*
COc1ccc([N+](=O)[O-])cc1NC(=O)c1ccccc1SC | 0% | 1% | 28% | · | -1 | 35
COc1cc2c(cc1OC)-c1c(OC)c(OC)cc3c1C(C2)N(C)CC3 (stereo not given) | 4.1µM* | ? | 126% | 1% | -6 | -22
COc1ccccc1Nc1ncnc2c1cnn2-c1cccc(C)c1 | 77% | 2% | 6%[5.75 µM] | -5% | 51* | 83*
CC(C)Nc1nc(NC(C)C)nc(N(C)C(N)=O)n1 | 20% | 0% | 12µM* | -2% | 23 | -14
N#Cc1cccc(NC(=O)N2CCCC3(CCN(C(=O)c4ccco4)CC3)C2)c1 | · | 0% | · | · | · | ·
COC(=O)c1ccc(C2CC(=O)Nc3cc(OC)c(OC)c(OC)c32)cc1 (stereo not given) | -12% | -10% | -30% | -2% | -1 | -10
c1ccc2c(OCCCCN3CCCC3)cccc2c1 | 0% | -27% | ? | -12% | -1 | 13

Source: PubChem (National Center for Advancing Translational Sciences (NCATS))
